About 83,000 compounds went through this panel and 20% of them were active in at least one assay; those are over-represented in the sample as a whole.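 How to read the values: 0–100, growth inhibition (40 = 60% inhibited); 0, no net growth; -100 to 0, cell death (-40 = 40% of starting cells died; -100 = all dead).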 Unmarked numbers belong to inactive results. Activity calls are given as the source filed them. The calls were made as follows: active = growth percent below 10; inactive = the rest.
Legend:
Assay in all cases: NCI-60 one-dose screen, 48 h (100 = growth as untreated, 0 = no growth, -100 = all killed)
Details in all cases: 10 µM
[1] = system: SR leukemia
[2] = system: OVCAR-8 ovarian
[3] = system: OVCAR-5 ovarian
[4] = system: SK-OV-3 ovarian
[5] = system: IGROV1 ovarian
[6] = system: OVCAR-3 ovarian
[7] = system: HS 578T breast
[8] = system: NCI/ADR-RES ovarian
[9] = system: OVCAR-4 ovarian

Question: How did the growth [1] turn out when `N#Cc1c(-c2ccc(Cl)cc2)n(O)c2ccccc12` was run?
Answer: 9.6% (active)

Question: And the growth [2]?
Answer: 26.1%

Question: And the growth [3]?
Answer: 66%

Question: What about the growth [4] of the same compound?
Answer: 12.9%

Question: What about the growth [5] of the same compound?
Answer: 4.22% (active)

Question: What about the growth [6] of the same compound?
Answer: 4.13% (active)

Question: What about the growth [7] of the same compound?
Answer: -21.6% (active)

Question: What about the growth [8] of the same compound?
Answer: 2.73% (active)

Question: Which growth [1] does the source give for `COc1ccc(-c2cc(-c3ccccc3)nc(SCCCCCCC(=O)NO)n2)cc1` here?
Answer: 21.1%

Question: What about the growth [2] of the same compound?
Answer: 43.7%

Question: What about the growth [3] of the same compound?
Answer: 58.2%

Question: What about the growth [9] of the same compound?
Answer: 76.6%

Question: And the growth [4]?
Answer: 61.2%

Question: And the growth [5]?
Answer: 32.2%

Question: And the growth [7]?
Answer: 54%

Question: And the growth [8]?
Answer: 9.46% (active)

Question: `COc1ccc(-c2nn(-c3cccc(Cl)c3)cc2-c2cc(-c3ccccc3)nc(N)n2)cc1` was tested. Which growth [1] did it give?
Answer: 11.3%

Question: What about the growth [2] of the same compound?
Answer: 67.9%

Question: What about the growth [3] of the same compound?
Answer: 59%

Question: And the growth [9]?
Answer: 56.1%

Question: And the growth [4]?
Answer: 98.5%

Question: And the growth [5]?
Answer: 83.7%

Question: And the growth [6]?
Answer: 72.2%

Question: What about the growth [7] of the same compound?
Answer: 62%

Question: And the growth [8]?
Answer: 53.3%

Question: With `Nc1ccccc1NC(=O)c1ccc(CCCC(=O)Nc2ccc(C3CC3N)cc2)cc1` (stereo not drawn) as the compound, how does the growth [1] read?
Answer: 31.5%

Question: What about the growth [2] of the same compound?
Answer: 17.3%

Question: What about the growth [3] of the same compound?
Answer: 33.1%

Question: What about the growth [4] of the same compound?
Answer: 32.4%

Question: What about the growth [5] of the same compound?
Answer: 44.3%

Question: And the growth [6]?
Answer: 25.4%

Question: And the growth [7]?
Answer: 36.7%

Question: What about the growth [8] of the same compound?
Answer: 98.6%

Question: With `Nc1ccc(-c2cccs2)cc1NC(=O)c1ccc(CCCC(=O)Nc2ccc(C3CC3N)cc2)cc1` (stereo not drawn) as the compound, how does the growth [1] read?
Answer: -10.5% (active)

Question: And the growth [2]?
Answer: 44.9%

Question: And the growth [3]?
Answer: 86.2%

Question: And the growth [9]?
Answer: 93%

Question: What about the growth [4] of the same compound?
Answer: 68%

Question: What about the growth [5] of the same compound?
Answer: 80.9%

Question: What about the growth [6] of the same compound?
Answer: 63%

Question: What about the growth [7] of the same compound?
Answer: 75.5%

Question: What about the growth [8] of the same compound?
Answer: 87.5%

Question: With `O=C(CCCSc1nc(-c2ccc(Cl)cc2)cc(-c2ccc(Cl)cc2)n1)NO` as the compound, how does the growth [1] read?
Answer: 7.59% (active)

Question: What about the growth [2] of the same compound?
Answer: 13.7%

Question: And the growth [3]?
Answer: 18%

Question: What about the growth [9] of the same compound?
Answer: 19.2%

Question: And the growth [4]?
Answer: 14.2%

Question: What about the growth [5] of the same compound?
Answer: 24.8%

Question: What about the growth [7] of the same compound?
Answer: 53.5%

Question: And the growth [8]?
Answer: -28.7% (active)

Question: What does the source list for `CCCCN(CCCC)C(=O)[C@H](CC)[C@@H]1CC[C@@H](C)[C@@H]([C@H](C)[C@@H](O)[C@@H](C)C(=O)[C@H](CC)C2O[C@]3(C=C[C@@H](O)[C@]4(CC[C@@](C)([C@H]5CC[C@](O)(CC)[C@H](C)O5)O4)O3)[C@H](C)C[C@@H]2C)O1` (stereo partly drawn)?
Answer: growth [1]: 27%; growth [2]: 12.5%; growth [3]: 24%; growth [9]: 9.88% (active); growth [4]: -8.58% (active); growth [5]: 20.1%; growth [6]: 4.13% (active); growth [7]: 14.5%; growth [8]: 25.4%

Question: `COc1ccc(-c2cc(-c3ccc(OC)c(OC)c3)nc(SCCCC(=O)NO)n2)cc1` was tested. Which growth [1] did it give?
Answer: 15.1%

Question: What about the growth [3] of the same compound?
Answer: 15.9%

Question: What about the growth [4] of the same compound?
Answer: -21.3% (active)

Question: What about the growth [5] of the same compound?
Answer: -25.1% (active)

Question: What about the growth [6] of the same compound?
Answer: -24% (active)

Question: And the growth [7]?
Answer: 4.08% (active)

Question: What about the growth [8] of the same compound?
Answer: -34.7% (active)

Question: What does the source list for `C=CCN(CC=C)C(=O)[C@H](CC)[C@@H]1CC[C@@H](C)[C@@H]([C@H](C)[C@@H](O)[C@@H](C)C(=O)[C@H](CC)C2O[C@]3(C=C[C@@H](O)[C@]4(CC[C@@](C)([C@H]5CC[C@](O)(CC)[C@H](C)O5)O4)O3)[C@H](C)C[C@@H]2C)O1` (stereo partly drawn)?
Answer: growth [1]: 36.9%; growth [2]: 16%; growth [9]: 25.4%; growth [4]: 4.44% (active); growth [5]: 10.7%; growth [6]: 14.6%; growth [7]: 13.4%; growth [8]: 1.02% (active)

Question: Which results are given for `c1cncc(-c2csc(-c3c[nH]c4ccccc34)n2)c1`?
Answer: growth [1]: 70%; growth [2]: 95.8%; growth [3]: 95.6%; growth [9]: 79.1%; growth [4]: 79.3%; growth [5]: 68.8%; growth [7]: 90.6%; growth [8]: 94.7%

Question: Which growth [1] does the source give for `Cc1ccc(NC(=S)NNC(=S)Nc2ccc(C)cc2)cc1` here?
Answer: 27.4%

Question: And the growth [2]?
Answer: 76%

Question: And the growth [3]?
Answer: 89.1%

Question: And the growth [9]?
Answer: 106%

Question: What about the growth [4] of the same compound?
Answer: 59.7%

Question: What about the growth [6] of the same compound?
Answer: 64.5%

Question: What about the growth [7] of the same compound?
Answer: 78.4%

Question: And the growth [8]?
Answer: 31.7%

Question: For `CCOC(=O)CSc1nc(-c2cc(OC)ccc2OC)cc(-c2ccc(OC)cc2)c1C#N`, which growth [1] is on record?
Answer: 69.7%

Question: What about the growth [3] of the same compound?
Answer: 97.3%

Question: What about the growth [9] of the same compound?
Answer: 101%

Question: And the growth [4]?
Answer: 85%

Question: And the growth [5]?
Answer: 55.4%

Question: And the growth [6]?
Answer: 95.4%

Question: What about the growth [7] of the same compound?
Answer: 90.2%

Question: And the growth [8]?
Answer: 81.6%

Question: Which results are given for `COc1cc(-c2ccc[nH]2)[nH]c1/C=C1\N=C(C)C(C(=O)NC(C)C)=C1C`?
Answer: growth [1]: -15.5% (active); growth [2]: 14.7%; growth [3]: 43.2%; growth [9]: 23.5%; growth [4]: 50.7%; growth [5]: 34%; growth [6]: 19.5%; growth [7]: 39.1%; growth [8]: 17.6%

Question: For `Fc1ccc2[nH]cc(-c3nc(-c4ccsc4)cs3)c2c1`, which growth [1] is on record?
Answer: 86.2%

Question: What about the growth [2] of the same compound?
Answer: 94.4%

Question: And the growth [3]?
Answer: 107%

Question: And the growth [4]?
Answer: 80.5%

Question: And the growth [5]?
Answer: 85.7%

Question: What about the growth [6] of the same compound?
Answer: 99.8%

Question: What about the growth [7] of the same compound?
Answer: 96.8%

Question: And the growth [8]?
Answer: 80.8%

Question: `C/C(=C/CCC(C)[C@@H]1CC[C@]2(C)C3=C(CC[C@@]12C)[C@@]1(C)CCC(=O)C(C)(C)[C@@H]1CC3)C(=O)O` (stereo partly drawn) was tested. Which growth [1] did it give?
Answer: -27.8% (active)

Question: And the growth [3]?
Answer: -75.6% (active)

Question: And the growth [9]?
Answer: -70.2% (active)

Question: And the growth [4]?
Answer: -97.5% (active)

Question: What about the growth [5] of the same compound?
Answer: -87% (active)

Question: And the growth [6]?
Answer: -96% (active)

Question: What about the growth [7] of the same compound?
Answer: -37.3% (active)

Question: And the growth [8]?
Answer: -52.8% (active)
